Bioassay records (PubChem BioAssay)
BCR signal inh = chronic active BCR signaling inhibition; ABC-DLBCL IkBa-CBG/CBR reporter, luminescence ratio, 4 h; Potency, µM (titrated, usually from 46.1 µM), most hits filed as inhibitors; 340,000 compounds, 0.05% hits; AID 493014; active = well fitted inhibition curve with a large enough effect in the signal ratio, with a control signal flat, not every such curve was filed as active; inconclusive = small, poorly fitted or top-dose-only effect, or effect the other way, or a change in a side signal; the % refers to the signal ratio
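Cell line TMD8 (human ABC DLBCL), stably expressing tet-inducible CBG68-IkBa fusion and CBR; IMDM/0.5% FBS; cpd up to 46 uM; dox induction, 4 h, 37C/5% CO2; dual luminescence; green/red ratio; MG132 control.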
MCF10A rereplic = induces DNA re-replication in MCF 10a normal breast cells. Potency, µM (highest dose often 46.1 µM), most hits filed as activators. MCF 10A DNA re-replication, Hoechst nuclear intensity, 48 h. AID 624296. 350,000 compounds, 2.9% hits; note: nearly all actives have a fitted effect of over 50% in size
IL1B secr inh = inflammasome signaling inhibition, IL-1 beta readout; THP-1 LPS/ATP IL-1B secretion, AlphaLISA, 16 h; hits give low values; 360,000 compounds, 4.7% hits; activity change, % at 57.5 µM; in the data active = activity change below about -50%; inconclusive = mostly about -30% to -49%
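THP-1 cells pretreated 1 hr with compounds (up to 57.5 uM final), then stimulated with LPS (250 ng/mL final) plus ATP (1.25 mM final); secreted IL-1B measured by AlphaLISA after 16 hr, decreased signal indicating inhibition.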
SW480 rerep = inducers of DNA re-replication in SW480 colon cancer cells; SW480 DNA re-replication, Hoechst DNA content imaging, 48 h; Potency, µM (doses to about 46.1 µM), actives largely listed as activators; 340,000 compounds, 1.8% hits; note: nearly all actives have a fitted effect of over 55% in size
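Per well, 250 cells were exposed to pinned compound for 48 hr. Nuclear DNA was visualised with Hoechst (40 min, 37 C) and total object intensity recorded by fluorescence scanning.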
DT40 TDP1 CPT = growth inhibition of DT40 Tdp1-/-;hTDP1 cells with camptothecin (screen for TDP1 inhibitors); chicken DT40 Tdp1-/-;hTDP1 cells + 20 nM CPT, ATP luminescence, 48 h; Potency, µM (titrated, usually from 46.2 µM), actives largely listed as inhibitors; 420,000 compounds, 12% hits; note: nearly all actives have a fitted effect of over 55% in size
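Chicken DT40 Tdp1-/- cells stably complemented with human TDP1 were seeded at 400 cells/well in medium containing 20 nM camptothecin, exposed to pin-transferred compounds, and grown at 37 °C for at least 48 hr. Viability was read as ATP luminescence.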
TDP1 cell noCPT = qHTS for Inhibitors of human tyrosyl-DNA phosphodiesterase 1 (TDP1): qHTS in cells in absence of CPT; 420,000 compounds, 15% hits; DT40 Tdp1-/- hTDP1 cells, no CPT, ATP luminescence, 48 h; Potency, µM (highest dose often 46.2 µM), most hits filed as inhibitors; note: nearly all actives have a fitted effect of over 55% in size
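Growth kinetics read by CellTiter-Glo luminescence after ≥48 hr at 37 °C. Cells: DT40 Tdp1-/- stably carrying human TDP1, 400 per well, compound exposure in the absence of CPT (DMSO vehicle).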
Of the large screens only hits and unclear results are named; the others gave an inactive call. Most compounds without a hit are left out; they make up all but 19% or so of the library. Unless noted, calls come from the whole dose curve; as a rule, active = well fitted curve in the direction sought with a large enough effect; inconclusive = small, poorly fitted or top-dose-only effect, or another doubt; inactive = no such curve, though single readings can be large; an effect the other way counts as inactive or inconclusive.

O=c1cccc2n1CC1CNC[C@H]2C1	none
CCCCC[C@@H](O)C1C(=O)OC(C)[C@H](O)/C=C/C=C/C=C/C=C/C=C(\C)C(O)C(O)C(O)C[C@H](O)C[C@H](O)C[C@H](O)C[C@H](O)C[C@@H]1O (some centres not stated)	none (no result: BCR signal inh, MCF10A rereplic, IL1B secr inh, SW480 rerep)
Cc1ccc(NS(=O)(=O)c2c(F)cc(F)c(Cl)c2F)cc1S(=O)(=O)N1CCOCC1	SW480 rerep inconclusive
CC12C=CC(=O)C=C1CCC1C2C(O)CC2(C)C1CCC2(C)O (configuration not stated)	none (no result: BCR signal inh)
C[C@@H]1CN([C@@H](C)CO)C(=O)CCCn2nncc2CO[C@@H]1CN(C)C(=O)Oc1ccccc1	none (no result: BCR signal inh, MCF10A rereplic, SW480 rerep)
Cc1nn(C(C)(C)C)c(C)c1/C=N/OC(=O)Nc1ccc(Cl)c(Cl)c1	DT40 TDP1 CPT 15µM, TDP1 cell noCPT 16µM
COC(C(=O)C(O)C(C)O)C1Cc2cc3cc(OC4CC(OC5CC(O)C(O)C(C)O5)C(O)C(C)O4)c(C)c(O)c3c(O)c2C(=O)C1OC1CC(OC2CC(OC3CC(C)(O)C(O)C(C)O3)C(O)C(C)O2)C(O)C(C)O1 (configuration not stated)	MCF10A rereplic inconclusive, DT40 TDP1 CPT 0.16µM, TDP1 cell noCPT 0.028µM (no result: BCR signal inh, IL1B secr inh)
O=C(NCCc1ccccc1)[C@@H]1CC=C[C@@H]2CCN(Cc3ccc(Cl)c(Cl)c3)C(=O)[C@@H]21	MCF10A rereplic inconclusive, SW480 rerep inconclusive, DT40 TDP1 CPT 4µM, TDP1 cell noCPT 10µM (no result: BCR signal inh)
COc1cc(CC(C)N)c(OC)cc1Br (configuration not stated)	DT40 TDP1 CPT inconclusive, TDP1 cell noCPT 28µM (no result: BCR signal inh, MCF10A rereplic, IL1B secr inh, SW480 rerep)
CCC1(C)CC(=O)NC(=O)C1	none (no result: BCR signal inh, IL1B secr inh)
CCCCCn1c(=O)c(C(=O)NCc2ccc(Cl)cc2)c(O)c2ccccc21	DT40 TDP1 CPT inconclusive, TDP1 cell noCPT inconclusive
CCc1ccc(CNC(=O)C2CCN(C(=O)c3ccc(-n4c(C)cc5ccccc54)s3)CC2)cc1	DT40 TDP1 CPT 10µM, TDP1 cell noCPT 18µM (no result: BCR signal inh, MCF10A rereplic, IL1B secr inh, SW480 rerep)
Cc1cc2ccccc2n1-c1ccc(C(=O)N2CCC(C(=O)NCc3ccc(Cl)cc3)CC2)s1	DT40 TDP1 CPT 4.1µM, TDP1 cell noCPT 3.7µM (no result: BCR signal inh, MCF10A rereplic, IL1B secr inh, SW480 rerep)
O=C(NC1CC2CCCC(C1)N2)c1ccccc1 (configuration not stated)	none
COc1ccccc1Sc1ccccc1CC(C)N (configuration not stated)	MCF10A rereplic inconclusive, IL1B secr inh -56, SW480 rerep inconclusive, DT40 TDP1 CPT 15µM, TDP1 cell noCPT 18µM
CC12CCC3C(CCC4CC(=O)C(C(O)C(F)(F)F)CC43C)C1CCC2O (configuration not stated)	MCF10A rereplic inconclusive, DT40 TDP1 CPT inconclusive, TDP1 cell noCPT inconclusive (no result: BCR signal inh)
O=C(Cc1ccc(Cl)c(Cl)c1)N1CCCCC1CN1CCCC1 (configuration not stated)	none (no result: BCR signal inh, MCF10A rereplic, IL1B secr inh, SW480 rerep)
Cc1ccc(NC(=O)c2cc(S(=O)(=O)N3CCOCC3)c(Cl)cc2Cl)cc1	DT40 TDP1 CPT inconclusive, TDP1 cell noCPT 18µM (no result: BCR signal inh, MCF10A rereplic, IL1B secr inh, SW480 rerep)
CCOc1ccc(S(=O)(=O)N2CCC(C(=O)NCc3cccnc3)CC2)cc1Cl	SW480 rerep inconclusive
C[N+]1([O-])[C@@H]2CC[C@H]1CC(OC(=O)C(CO)c1ccccc1)C2 (some centres not stated)	none (no result: BCR signal inh, MCF10A rereplic, IL1B secr inh, SW480 rerep)
ClCCN(CCCl)c1ccc(/C=C/c2sc3ccccc3[n+]2CCCCI)cc1	DT40 TDP1 CPT 3.2µM, TDP1 cell noCPT 2.5µM (no result: BCR signal inh, MCF10A rereplic, IL1B secr inh, SW480 rerep)
CCCOC(=O)c1c(C)oc2c1cc(NS(=O)(=O)c1ccc(OCC)cc1)c1ccccc12	DT40 TDP1 CPT 1.5µM, TDP1 cell noCPT 1µM (no result: BCR signal inh, MCF10A rereplic, IL1B secr inh, SW480 rerep)
CCCCC[C@H]1CCCCC[C@H](O)C[C@H](O)[C@@H](O)/C=C/C(=O)O1	DT40 TDP1 CPT 23µM, TDP1 cell noCPT 21µM (no result: BCR signal inh, MCF10A rereplic, SW480 rerep)
Cc1ccc(NC(=O)c2snnc2C)cc1Cl	BCR signal inh inconclusive
